{"source": "paper PMC7862700", "about": "“An all-to-all approach to the identification of sequence-specific readers for epigenetic DNA modifications on cytosine”", "test_in_all_cases": "DAPPL (digital affinity profiling via proximity ligation, sequencing); 10 mM Tris-HCl pH 7.5, 50 mM NaCl, 1 mM DTT, 4% glycerol, room temperature, 30 min; GST-TFs on glutathione beads, 16-mer random dsDNA library, 0.1% formaldehyde crosslink after washing; high values mean tight binding", "details_in_all_cases": "protein: recombinant; tags: N-terminal GST; dsDNA, one strand shown", "key": {"FLI1": {"molecular_target": "T1, FLI1 (Homo sapiens, UniProt Q01543 1-452)", "T1 sequence": "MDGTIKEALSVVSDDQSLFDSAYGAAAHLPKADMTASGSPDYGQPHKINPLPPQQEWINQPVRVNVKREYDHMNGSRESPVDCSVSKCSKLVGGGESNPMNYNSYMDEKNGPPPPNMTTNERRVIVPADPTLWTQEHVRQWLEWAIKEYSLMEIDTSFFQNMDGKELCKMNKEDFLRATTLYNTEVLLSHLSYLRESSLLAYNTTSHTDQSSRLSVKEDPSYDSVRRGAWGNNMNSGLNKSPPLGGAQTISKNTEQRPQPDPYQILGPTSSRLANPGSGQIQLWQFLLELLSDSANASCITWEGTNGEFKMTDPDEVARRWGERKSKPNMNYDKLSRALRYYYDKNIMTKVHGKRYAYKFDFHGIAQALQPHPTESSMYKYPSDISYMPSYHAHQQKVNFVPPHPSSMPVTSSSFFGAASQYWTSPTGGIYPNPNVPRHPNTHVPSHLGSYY", "outline": "(§1)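 Each value of binding signal is a hexamer's read frequency for a factor divided by the same hexamer's frequency in the tag-only sample. Barcoded, bead-captured GST fusions of human transcription factors made in yeast were pooled with that sample and incubated with 200 nmole of a random double-stranded 16-mer DNA library in Tris/NaCl/DTT/glycerol buffer at room temperature for 30 min. Washing, 0.1% formaldehyde crosslinking, proximity ligation, PCR and Illumina NextSeq500 sequencing followed.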"}, "ELK1": {"molecular_target": "T2, ELK1 (Homo sapiens, UniProt P19419 1-428)", "T2 sequence": "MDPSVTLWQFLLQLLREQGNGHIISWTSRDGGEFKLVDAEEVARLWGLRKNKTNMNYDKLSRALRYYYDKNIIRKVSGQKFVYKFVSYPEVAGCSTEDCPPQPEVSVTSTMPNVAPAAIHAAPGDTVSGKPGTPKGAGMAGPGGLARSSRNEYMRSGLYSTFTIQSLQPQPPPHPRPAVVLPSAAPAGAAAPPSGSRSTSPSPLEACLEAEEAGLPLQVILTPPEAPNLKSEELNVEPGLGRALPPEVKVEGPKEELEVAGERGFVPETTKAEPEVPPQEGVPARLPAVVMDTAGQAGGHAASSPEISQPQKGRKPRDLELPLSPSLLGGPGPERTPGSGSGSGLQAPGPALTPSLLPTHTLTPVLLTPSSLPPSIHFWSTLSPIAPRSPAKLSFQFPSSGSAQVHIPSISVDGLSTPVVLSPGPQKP", "outline": "as §1"}, "GABPA": {"molecular_target": "T3, GABPA (Homo sapiens, UniProt Q06546 1-454)", "T3 sequence": "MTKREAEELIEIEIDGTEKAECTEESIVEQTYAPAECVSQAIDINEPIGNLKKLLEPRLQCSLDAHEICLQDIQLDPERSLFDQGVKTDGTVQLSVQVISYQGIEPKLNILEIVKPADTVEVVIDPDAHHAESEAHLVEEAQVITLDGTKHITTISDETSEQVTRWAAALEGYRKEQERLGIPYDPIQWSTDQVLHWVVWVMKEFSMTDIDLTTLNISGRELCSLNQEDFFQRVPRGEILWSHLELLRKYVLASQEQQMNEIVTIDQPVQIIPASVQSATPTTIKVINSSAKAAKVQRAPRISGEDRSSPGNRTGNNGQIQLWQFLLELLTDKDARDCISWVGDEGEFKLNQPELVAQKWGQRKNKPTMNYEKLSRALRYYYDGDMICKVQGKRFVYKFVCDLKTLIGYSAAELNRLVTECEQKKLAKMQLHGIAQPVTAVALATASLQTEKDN", "outline": "as §1"}, "ERG": {"molecular_target": "T4, ERG (Homo sapiens, UniProt P11308 1-479)", "T4 sequence": "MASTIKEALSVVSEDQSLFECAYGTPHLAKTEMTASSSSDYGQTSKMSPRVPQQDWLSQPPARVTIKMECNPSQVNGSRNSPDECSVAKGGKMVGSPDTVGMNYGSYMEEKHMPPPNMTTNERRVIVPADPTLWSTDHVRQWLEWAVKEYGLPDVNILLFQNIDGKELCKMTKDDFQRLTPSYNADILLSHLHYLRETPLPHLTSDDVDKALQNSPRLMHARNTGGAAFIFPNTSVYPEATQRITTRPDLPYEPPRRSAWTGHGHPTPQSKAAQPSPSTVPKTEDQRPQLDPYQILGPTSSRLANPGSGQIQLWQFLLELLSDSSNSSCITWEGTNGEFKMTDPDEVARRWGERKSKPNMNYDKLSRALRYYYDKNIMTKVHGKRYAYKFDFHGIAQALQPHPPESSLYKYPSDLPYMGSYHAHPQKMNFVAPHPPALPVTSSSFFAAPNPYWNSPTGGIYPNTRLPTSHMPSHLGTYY", "outline": "as §1"}, "ELF1": {"molecular_target": "ELF1 (Homo sapiens, UniProt P32519 1-619)", "sequence (P32519 whole entry)": "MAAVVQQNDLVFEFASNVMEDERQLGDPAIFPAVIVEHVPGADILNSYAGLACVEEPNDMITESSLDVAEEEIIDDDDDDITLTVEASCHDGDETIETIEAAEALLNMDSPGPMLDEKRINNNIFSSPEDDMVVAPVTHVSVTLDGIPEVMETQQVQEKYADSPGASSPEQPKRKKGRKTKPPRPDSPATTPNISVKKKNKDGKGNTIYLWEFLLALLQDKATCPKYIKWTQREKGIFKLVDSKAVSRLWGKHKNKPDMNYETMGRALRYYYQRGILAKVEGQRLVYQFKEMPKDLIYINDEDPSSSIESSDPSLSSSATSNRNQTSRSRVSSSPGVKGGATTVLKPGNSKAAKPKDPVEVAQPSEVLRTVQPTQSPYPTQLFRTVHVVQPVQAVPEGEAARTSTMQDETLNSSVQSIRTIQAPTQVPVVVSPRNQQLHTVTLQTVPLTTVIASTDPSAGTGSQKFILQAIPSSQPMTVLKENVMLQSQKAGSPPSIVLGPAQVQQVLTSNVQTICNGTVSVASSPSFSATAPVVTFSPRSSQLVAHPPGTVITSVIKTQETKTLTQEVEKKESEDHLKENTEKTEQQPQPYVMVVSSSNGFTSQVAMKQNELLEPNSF", "outline": "as §1"}, "EHF": {"molecular_target": "T5, EHF (Homo sapiens, UniProt Q9NZC4 1-300)", "T5 sequence": "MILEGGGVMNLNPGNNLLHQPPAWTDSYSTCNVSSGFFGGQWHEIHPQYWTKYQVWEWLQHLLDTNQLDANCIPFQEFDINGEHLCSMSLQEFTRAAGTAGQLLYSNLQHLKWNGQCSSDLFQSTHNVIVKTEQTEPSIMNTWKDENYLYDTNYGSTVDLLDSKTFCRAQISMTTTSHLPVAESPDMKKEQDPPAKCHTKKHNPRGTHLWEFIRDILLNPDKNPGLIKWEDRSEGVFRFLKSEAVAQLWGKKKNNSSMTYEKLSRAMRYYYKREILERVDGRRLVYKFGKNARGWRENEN", "outline": "as §1"}, "SPI1": {"molecular_target": "SPI1 (Homo sapiens, UniProt P17947 1-270)", "outline": "as §1"}, "SPIB": {"molecular_target": "SPIB (Homo sapiens, UniProt Q01892 1-262)", "sequence (Q01892 whole entry)": "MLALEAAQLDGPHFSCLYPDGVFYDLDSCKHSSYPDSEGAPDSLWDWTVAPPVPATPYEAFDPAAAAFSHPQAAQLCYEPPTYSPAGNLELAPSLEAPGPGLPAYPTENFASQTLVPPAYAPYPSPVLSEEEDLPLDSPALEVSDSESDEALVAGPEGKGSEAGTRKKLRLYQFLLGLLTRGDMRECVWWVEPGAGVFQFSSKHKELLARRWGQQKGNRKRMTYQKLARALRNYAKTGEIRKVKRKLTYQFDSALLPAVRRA", "outline": "as §1"}, "ELK3": {"molecular_target": "T6, ELK3 (Homo sapiens, UniProt P41970 1-407)", "T6 sequence": "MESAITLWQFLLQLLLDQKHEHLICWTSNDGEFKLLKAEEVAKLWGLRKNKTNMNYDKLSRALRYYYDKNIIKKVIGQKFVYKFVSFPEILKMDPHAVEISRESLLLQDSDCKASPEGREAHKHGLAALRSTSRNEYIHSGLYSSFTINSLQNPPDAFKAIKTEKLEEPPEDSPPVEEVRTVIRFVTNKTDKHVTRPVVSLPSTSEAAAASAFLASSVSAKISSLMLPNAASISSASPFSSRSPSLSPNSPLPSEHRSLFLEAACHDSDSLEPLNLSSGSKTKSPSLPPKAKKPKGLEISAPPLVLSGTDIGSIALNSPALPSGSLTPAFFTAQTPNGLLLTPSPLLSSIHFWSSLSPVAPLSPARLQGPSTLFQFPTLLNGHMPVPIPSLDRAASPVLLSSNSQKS", "outline": "as §1"}, "FEV": {"molecular_target": "T7, FEV (Homo sapiens, UniProt Q99581 1-238)", "T7 sequence": "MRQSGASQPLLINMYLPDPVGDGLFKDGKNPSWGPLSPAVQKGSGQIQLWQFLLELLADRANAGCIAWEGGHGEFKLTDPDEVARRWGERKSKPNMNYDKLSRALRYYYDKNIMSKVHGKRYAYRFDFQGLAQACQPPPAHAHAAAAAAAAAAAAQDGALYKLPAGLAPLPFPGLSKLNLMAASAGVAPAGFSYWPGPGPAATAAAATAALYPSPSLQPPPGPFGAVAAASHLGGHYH", "outline": "as §1"}, "ETV5": {"molecular_target": "ETV5 (Homo sapiens, UniProt P41161 1-510)", "sequence (P41161 whole entry)": "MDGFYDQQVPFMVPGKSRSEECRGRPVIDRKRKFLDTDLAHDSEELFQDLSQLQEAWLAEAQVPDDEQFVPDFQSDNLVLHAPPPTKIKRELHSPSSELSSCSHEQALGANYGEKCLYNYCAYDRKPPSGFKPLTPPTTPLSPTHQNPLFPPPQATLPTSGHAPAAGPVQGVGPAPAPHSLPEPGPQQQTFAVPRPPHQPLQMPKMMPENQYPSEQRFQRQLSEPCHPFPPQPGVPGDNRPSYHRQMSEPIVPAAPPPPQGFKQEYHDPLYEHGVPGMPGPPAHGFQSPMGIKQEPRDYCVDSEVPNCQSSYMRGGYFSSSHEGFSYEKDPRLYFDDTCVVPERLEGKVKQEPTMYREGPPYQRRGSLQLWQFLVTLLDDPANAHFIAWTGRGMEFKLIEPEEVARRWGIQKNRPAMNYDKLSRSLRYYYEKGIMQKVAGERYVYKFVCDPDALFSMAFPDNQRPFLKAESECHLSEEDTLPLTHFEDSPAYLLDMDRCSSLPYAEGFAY", "outline": "as §1"}, "SPIC": {"molecular_target": "T8, SPIC (Homo sapiens, UniProt Q8N5J4 1-248)", "T8 sequence": "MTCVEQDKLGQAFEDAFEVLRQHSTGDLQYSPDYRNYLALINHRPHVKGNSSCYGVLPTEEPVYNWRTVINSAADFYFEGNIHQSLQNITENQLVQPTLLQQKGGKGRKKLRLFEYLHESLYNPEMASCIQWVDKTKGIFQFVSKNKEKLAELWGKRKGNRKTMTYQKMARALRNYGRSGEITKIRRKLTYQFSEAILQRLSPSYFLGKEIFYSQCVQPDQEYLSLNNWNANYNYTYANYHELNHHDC", "outline": "as §1"}, "ELF4": {"molecular_target": "ELF4 (Homo sapiens, UniProt Q99607 1-663)", "sequence (Q99607 whole entry)": "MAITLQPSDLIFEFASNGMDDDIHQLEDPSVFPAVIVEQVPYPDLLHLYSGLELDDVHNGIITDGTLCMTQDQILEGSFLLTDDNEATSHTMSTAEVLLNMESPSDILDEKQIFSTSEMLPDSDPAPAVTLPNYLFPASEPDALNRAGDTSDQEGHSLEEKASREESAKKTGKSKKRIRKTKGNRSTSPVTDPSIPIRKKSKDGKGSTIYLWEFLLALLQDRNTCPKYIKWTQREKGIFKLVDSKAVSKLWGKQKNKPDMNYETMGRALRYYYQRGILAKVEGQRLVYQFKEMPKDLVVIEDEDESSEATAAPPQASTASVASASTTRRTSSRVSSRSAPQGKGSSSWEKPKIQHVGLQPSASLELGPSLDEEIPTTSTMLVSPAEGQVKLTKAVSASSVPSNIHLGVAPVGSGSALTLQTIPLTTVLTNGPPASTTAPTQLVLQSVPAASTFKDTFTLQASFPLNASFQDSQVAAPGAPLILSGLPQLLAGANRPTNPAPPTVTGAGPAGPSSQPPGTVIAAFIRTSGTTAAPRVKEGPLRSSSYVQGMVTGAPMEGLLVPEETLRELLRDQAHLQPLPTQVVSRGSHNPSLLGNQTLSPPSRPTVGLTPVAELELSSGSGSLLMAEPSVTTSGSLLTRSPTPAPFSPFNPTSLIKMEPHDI", "outline": "as §1"}, "ELK4": {"molecular_target": "T9, ELK4 (Homo sapiens, UniProt P28324-2 1-405)", "T9 sequence": "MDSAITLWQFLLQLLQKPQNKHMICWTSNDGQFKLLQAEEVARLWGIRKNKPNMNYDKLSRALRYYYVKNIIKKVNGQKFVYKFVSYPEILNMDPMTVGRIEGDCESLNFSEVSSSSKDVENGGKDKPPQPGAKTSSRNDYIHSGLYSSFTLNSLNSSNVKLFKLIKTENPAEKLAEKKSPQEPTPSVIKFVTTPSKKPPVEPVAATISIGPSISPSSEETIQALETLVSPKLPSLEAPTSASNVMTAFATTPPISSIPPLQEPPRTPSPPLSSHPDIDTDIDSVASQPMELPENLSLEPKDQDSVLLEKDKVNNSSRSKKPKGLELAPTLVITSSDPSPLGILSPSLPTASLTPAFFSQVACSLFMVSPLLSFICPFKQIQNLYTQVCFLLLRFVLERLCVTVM", "outline": "as §1"}, "ETV2": {"molecular_target": "T10, ETV2 (Homo sapiens, UniProt O00321 1-342)", "T10 sequence": "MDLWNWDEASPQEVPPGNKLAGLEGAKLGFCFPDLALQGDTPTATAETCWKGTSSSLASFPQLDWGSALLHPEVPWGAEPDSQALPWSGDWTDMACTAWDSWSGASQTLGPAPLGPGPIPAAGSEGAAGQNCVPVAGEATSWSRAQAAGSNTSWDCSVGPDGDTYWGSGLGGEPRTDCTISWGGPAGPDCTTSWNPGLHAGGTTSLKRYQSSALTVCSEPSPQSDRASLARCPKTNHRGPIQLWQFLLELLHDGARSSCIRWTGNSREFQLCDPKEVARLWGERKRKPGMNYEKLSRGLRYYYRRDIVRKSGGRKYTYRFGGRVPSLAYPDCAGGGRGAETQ", "outline": "as §1"}, "ELF3": {"molecular_target": "T11, ELF3 (Homo sapiens, UniProt P78545 1-371)", "T11 sequence": "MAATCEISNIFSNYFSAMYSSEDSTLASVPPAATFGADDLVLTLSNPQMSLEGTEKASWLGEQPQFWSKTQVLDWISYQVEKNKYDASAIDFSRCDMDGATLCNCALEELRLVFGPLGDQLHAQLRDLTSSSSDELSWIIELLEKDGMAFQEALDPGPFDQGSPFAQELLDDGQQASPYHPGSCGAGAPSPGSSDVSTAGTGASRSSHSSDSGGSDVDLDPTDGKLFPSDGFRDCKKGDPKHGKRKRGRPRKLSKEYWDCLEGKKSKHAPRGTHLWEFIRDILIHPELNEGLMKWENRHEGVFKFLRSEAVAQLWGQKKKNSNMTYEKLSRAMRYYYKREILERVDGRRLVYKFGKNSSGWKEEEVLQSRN", "outline": "as §1"}, "ETV1": {"molecular_target": "ETV1 (Homo sapiens, UniProt P50549 1-477)", "sequence (P50549 whole entry)": "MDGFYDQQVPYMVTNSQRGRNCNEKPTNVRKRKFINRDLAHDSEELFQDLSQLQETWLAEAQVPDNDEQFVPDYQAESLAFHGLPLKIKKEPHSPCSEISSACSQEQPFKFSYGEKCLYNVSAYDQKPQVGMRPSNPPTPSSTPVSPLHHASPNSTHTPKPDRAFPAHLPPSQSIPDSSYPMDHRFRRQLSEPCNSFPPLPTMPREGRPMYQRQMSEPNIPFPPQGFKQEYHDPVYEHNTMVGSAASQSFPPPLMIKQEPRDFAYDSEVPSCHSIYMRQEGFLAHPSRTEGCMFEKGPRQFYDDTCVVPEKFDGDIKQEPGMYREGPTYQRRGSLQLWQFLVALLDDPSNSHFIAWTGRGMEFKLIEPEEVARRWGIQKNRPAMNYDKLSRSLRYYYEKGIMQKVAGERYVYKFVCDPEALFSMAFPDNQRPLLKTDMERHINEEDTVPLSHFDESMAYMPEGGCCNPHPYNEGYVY", "outline": "as §1"}}}
{"sequence": "ACGACA", "values": [{"measurement": "binding signal", "setting": "FLI1", "value": "1.16 fold enrichment (6-mer frequency, TF over GST control)"}, {"measurement": "binding signal", "setting": "ELK1", "value": "1.05 fold enrichment (6-mer frequency, TF over GST control)"}, {"measurement": "binding signal", "setting": "GABPA", "value": "1.18 fold enrichment (6-mer frequency, TF over GST control)"}, {"measurement": "binding signal", "setting": "ERG", "value": "1.17 fold enrichment (6-mer frequency, TF over GST control)"}, {"measurement": "binding signal", "setting": "ELF1", "value": "1.07 fold enrichment (6-mer frequency, TF over GST control)"}, {"measurement": "binding signal", "setting": "EHF", "value": "1.27 fold enrichment (6-mer frequency, TF over GST control)"}, {"measurement": "binding signal", "setting": "SPI1", "value": "1.09 fold enrichment (6-mer frequency, TF over GST control)"}, {"measurement": "binding signal", "setting": "SPIB", "value": "1.16 fold enrichment (6-mer frequency, TF over GST control)"}, {"measurement": "binding signal", "setting": "ELK3", "value": "1.11 fold enrichment (6-mer frequency, TF over GST control)"}, {"measurement": "binding signal", "setting": "FEV", "value": "1.14 fold enrichment (6-mer frequency, TF over GST control)"}, {"measurement": "binding signal", "setting": "ETV5", "value": "1.11 fold enrichment (6-mer frequency, TF over GST control)"}, {"measurement": "binding signal", "setting": "SPIC", "value": "1.18 fold enrichment (6-mer frequency, TF over GST control)"}, {"measurement": "binding signal", "setting": "ELF4", "value": "1.22 fold enrichment (6-mer frequency, TF over GST control)"}, {"measurement": "binding signal", "setting": "ELK4", "value": "1.16 fold enrichment (6-mer frequency, TF over GST control)"}, {"measurement": "binding signal", "setting": "ETV2", "value": "1.1 fold enrichment (6-mer frequency, TF over GST control)"}, {"measurement": "binding signal", "setting": "ELF3", "value": "1.22 fold enrichment (6-mer frequency, TF over GST control)"}, {"measurement": "binding signal", "setting": "ETV1", "value": "1.18 fold enrichment (6-mer frequency, TF over GST control)"}]}
